According to PubChem BioAssay AID1963322 (National Center for Advancing Translational Sciences (NCATS), 2024):
Inconclusive results are not listed. Unmarked numbers belong to inactive results. Active and inactive are the calls of the source. The call rests on the fitted dose curve.

What follows are compounds tested against cAMP-dependent protein kinase catalytic subunit alpha (Homo sapiens) (UniProt P17612) (assay: Protein Kinase A (PKA-HiBiT) SDR gain of signal screen). Conditions: PKA-HiBiT structural dynamics response (SDR), luminescence gain of signal; series mostly up to 32.9 µM; activity change, positive = signal gain: at the top concentration.
Excerpt: National Center for Advancing Translational Sciences (NCATS),
National Institute of Health (NIH), Maryland
Discovery and optimization of novel protein-binding ligands underlies many of the methods and applications of biology, drug discovery, clinical diagnostics, and environmental toxicology. Assays for detecting the interaction of, for example, a molecule with a macromolecular target also referred to here as the target of interest (TOI) is dependent on a compatible output technology. Depending on the nature and knowledge surrounding the TOI, whether a receptor, enzyme, regulatory subunit or scaffold, or a sequence-defined nucleic acid folded into a complex tertiary structure, assay strategies can vary widely.
Here we exploit ligand-biased changes in the structural dynamics of the target protein to control reporter alpha complementation allowing a non-competitive, non-functional, non-separation measure of ligand-target interaction.
Using a chemical library of >1,200 compounds enriched for scaffolds known to be associated with the inhibition of firefly luciferase (FLuc) activity (PubChem AIDs 2309) we first illustrate and compare the Structural Dynamics Response (SDR) assay vs. the standard functional FLuc enzyme assay (2). Secondly, we show the specificity and sensitivity of the SDR for the Abelson tyrosine kinase (ABL1) compared to the serine/threonine protein kinase A, using an enriched chemical library of 128 compounds selected, in part, for activity annotated with ABL1 kinase activity using the Pharos database (3).
(1) A. S. Dixon et al., NanoLuc Complementation Reporter Optimized for Accurate Measurement of Protein Interactions in Cells. ACS Chem Biol 11, 400-408 (2016).
Chemistry & Biology, 19, 1060 - 1072 (2012).
(3) K. J. Kelleher et al., Pharos 2023: an integrated resource for the understudied human proteome. Nucleic Acids Res 51, D1405-D1416 (2023).
PROTOCOL TABLE (as described by Inglese J, Shamu CE and Guy RK. 2007)
SEQUENCE No. (e.g., 1, 2, 3, etc.); […] (e.g., C. elegans, Compounds, Incubation, Read, etc.); VALUE and DESCRIPTION.
1. Reagent. Dispense 4 uL PKA-N-HiBiT enzyme per well at a final enzyme concentration of 10 nM in buffer into columns 2-48 of four replicate Greiner 1536-well white,solid bottom high base, medium plates per assay. Dispense respective buffer without enzyme at 4 uL/well in column 1 of assay plates using BioRaptr 2.
2. Compounds. Library compounds added at 23 nL/well by pin transfer. DMSO neutral control and H-89 positive control added at 25 nL/well, transfer by Mosquito dispenser.
3. Incubation. Incubate enzyme and compounds at room temperature for 30 min, protect from light.
4. Reagent. (SDR assay) Add 3 uL/well of Nano-Glo HiBiT reagent (Promega) to assay plates.
5. Incubation. (SDR assay) Incubate enzyme solution HiBiT reagent at room temperature for 10 min, protected from light.
6. Detector. (SDR assay) Luminescence measured using CCD-based camera (ViewLux) with settings as follows: Exposure, 1 sec; Gain, High; Speed, Slow; Binning, 2X.

**Q.** With Nc1nc(Nc2ccc(S(N)(=O)=O)cc2)n(C(=S)Nc2c(F)cccc2F)n1 as the compound, how does the Potency read?
**A.** The Potency was 11.1 µM (active).

**Q.** Cc1cn(-c2cc(F)cc(NC(=O)c3ccc(C)c(Nc4nccc(-c5cccnc5)n4)c3)c2)cn1 was tested. Which “activity change, positive = signal gain” value did it give?
**A.** The value was -14.2%.

**Q.** For Cc1ccc(NC(=O)N2CCN(c3nc(N)nc4sc(-c5cccnc5)nc34)CC2)cc1, which “activity change, positive = signal gain” value is on record?
**A.** Its value is 4.4%.

**Q.** How did the “activity change, positive = signal gain” value turn out when COc1cc2nccc(Oc3ccc(NC(=O)Nc4ccc(F)cc4F)c(F)c3)c2cc1OC was run?
**A.** Its value is 5.98%.

**Q.** With CN1CCN(CCCNc2ncc(Cl)c(-c3cc4c(C(=O)NC5CC5)cccc4s3)n2)CC1 as the compound, how does the “activity change, positive = signal gain” value read?
**A.** The value was -4.3%.

**Q.** With CCCCCCCCCCCCc1ccc(S(=O)(=O)Nc2nncs2)cc1 as the compound, how does the “activity change, positive = signal gain” value read?
**A.** Its value is -1.75%.

**Q.** C=CC(=O)N1CCC(Oc2cc3c(Nc4ccc(Cl)c(Cl)c4F)ncnc3cc2OC)CC1 was tested. Which “activity change, positive = signal gain” value did it give?
**A.** The value was 8.76%.

**Q.** For COc1cc(N2CCOCC2)ccc1Nc1ncc(Cl)c(Nc2ccccc2NS(C)(=O)=O)n1, which Potency is on record?
**A.** The Potency was 1.34 µM (active).

**Q.** With CC1(C)OCCn2c1nc1c(N3CCOCC3)nc(-c3cnc(N)nc3)nc12 as the compound, how does the “activity change, positive = signal gain” value read?
**A.** The value was 4.3%.

**Q.** With FC(F)(F)c1ccc(/C=C/c2nc(COc3ccc(CCCCn4ccnn4)cc3)co2)cc1 as the compound, how does the “activity change, positive = signal gain” value read?
**A.** The value was 7.11%.

**Q.** For COc1ccc2c(Oc3ccc(NC(=O)c4c(C)n(CC(C)(C)O)n(-c5ccccc5)c4=O)nc3)ccnc2c1, which “activity change, positive = signal gain” value is on record?
**A.** The value was -19.2%.

**Q.** How did the “activity change, positive = signal gain” value turn out when Cn1cc(-c2cc3c(N4CCN(c5ncc([C@@](C)(N)c6ccc(F)cc6)cn5)CC4)ncnn3c2)cn1 was run?
**A.** The value was 11.1%.

**Q.** How did the “activity change, positive = signal gain” value turn out when CCN(CC)CCOc1ccc(Nc2ncc3cc(-c4c(Cl)cccc4Cl)c(=O)n(C)c3n2)cc1 was run?
**A.** Its value is -49.5%.

**Q.** For CNc1ncc2cc(-c3cc(NC(=O)NCCC(C)(C)C)c(F)cc3C)c(C)nc2n1, which “activity change, positive = signal gain” value is on record?
**A.** The value was 2.19%.

**Q.** For COc1ccc(CNC(=O)Nc2ncc([N+](=O)[O-])s2)cc1, which “activity change, positive = signal gain” value is on record?
**A.** The value was -0.27%.

**Q.** With Cc1[nH]nc2ncc(C(=O)N3CCC[C@H]3c3ccc(Cl)cc3)cc12 as the compound, how does the Potency read?
**A.** The Potency was 12.4 µM (active).

**Q.** How did the “activity change, positive = signal gain” value turn out when O=c1c(O)c(-c2ccc(O)c(O)c2)oc2cc(O)cc(O)c12 was run?
**A.** The value was -2.25%.

**Q.** For Cc1ccc(C(=O)Nc2ccc(Oc3cc4cnn(C)c4cc3-c3cn[nH]c3)c(F)c2)c(=O)n1-c1ccc(F)cc1, which “activity change, positive = signal gain” value is on record?
**A.** Its value is 8.3%.

**Q.** With NC1CCC(Nc2nc(Nc3ccc(C(=O)N4CCCCC4)cc3)c3ncn(-c4cccc(F)c4)c3n2)CC1 (stereo not given) as the compound, how does the Potency read?
**A.** The Potency was 11.5 µM (active).

**Q.** Which “activity change, positive = signal gain” value does the source give for Cc1sc2c(c1C)C(c1ccc(Cl)cc1)=N[C@@H](CC(=O)Nc1ccc(OCCOCCOCCOCCNc3cccc4c3C(=O)N(C3CCC(=O)NC3=O)C4=O)cc1)c1nnc(C)n1-2 (stereo not given in full) here?
**A.** The value was 4.85%.

**Q.** Which “activity change, positive = signal gain” value does the source give for Nc1ncccc1-c1nc2ccc(-c3ccccc3)nc2n1-c1ccc(C2(N)CCC2)cc1 here?
**A.** Its value is 2.31%.

**Q.** With c1ccc(-c2oc3ncnc(NC[C@@H]4CCCO4)c3c2-c2ccccc2)cc1 as the compound, how does the “activity change, positive = signal gain” value read?
**A.** Its value is 5.8%.

**Q.** How did the “activity change, positive = signal gain” value turn out when CN1CCN(CCOc2cc(OC3CCOCC3)c3c(Nc4c(Cl)ccc5c4OCO5)ncnc3c2)CC1 was run?
**A.** Its value is 5.07%.

**Q.** For C#Cc1cccc(Nc2ncnc3cc4c(cc23)OCCOCCOCCO4)c1, which “activity change, positive = signal gain” value is on record?
**A.** The value was 4.44%.

**Q.** With Cc1cc(Nc2cc(N3CCN(C)CC3)nc(Sc3ccc(NC(=O)C4CC4)cc3)n2)n[nH]1 as the compound, how does the “activity change, positive = signal gain” value read?
**A.** Its value is -6.42%.

**Q.** COc1ccccc1-c1c[nH]c2ncc(-c3cncc(C(=O)N(C)C)c3)cc12 was tested. Which “activity change, positive = signal gain” value did it give?
**A.** Its value is 14.2%.

**Q.** O=C(NC1CCNCC1)c1[nH]ncc1NC(=O)c1c(Cl)cccc1Cl was tested. Which “activity change, positive = signal gain” value did it give?
**A.** Its value is 1.69%.

**Q.** Which “activity change, positive = signal gain” value does the source give for Cc1cc(Nc2ncc3cc(-c4c(Cl)cccc4Cl)c(=O)n(C)c3n2)ccc1F here?
**A.** The value was -18.3%.

**Q.** How did the “activity change, positive = signal gain” value turn out when O=C(Nc1ccc(OC(F)(F)F)cc1)c1sccc1NCc1ccnc2ccccc12 was run?
**A.** Its value is 10.2%.

**Q.** Cn1cc(-c2[nH]c3cc(NC(=O)[C@H](N)C4CCCCC4)cc4c3c2C=NNC4=O)cn1 was tested. Which Potency did it give?
**A.** The Potency was 0.6 µM (active).

**Q.** With CNS(=O)(=O)c1ccc2c(c1)/C(=C/c1[nH]c3c(c1CCCN1CCN(C)CC1)CCCC3)C(=O)N2 as the compound, how does the “activity change, positive = signal gain” value read?
**A.** Its value is -31.7%.

**Q.** With C[C@@H](NC(=O)c1ncnc(N)c1Cl)c1ncc(C(=O)Nc2cc(C(F)(F)F)c(Cl)cn2)s1 as the compound, how does the “activity change, positive = signal gain” value read?
**A.** The value was -1.83%.

**Q.** CSc1cccc(Nc2ncc3cc(-c4c(Cl)cccc4Cl)c(=O)n(C)c3n2)c1 was tested. Which “activity change, positive = signal gain” value did it give?
**A.** The value was -1.1%.

**Q.** How did the “activity change, positive = signal gain” value turn out when Cc1cn(-c2cccc(NC(=O)c3ccc(C)c(Nc4nccc(-c5cccnc5)n4)c3)c2)cn1 was run?
**A.** Its value is -0.576%.

**Q.** For CCCS(=O)(=O)Nc1ccc(F)c(C(=O)c2c[nH]c3ncc(Cl)cc23)c1F, which “activity change, positive = signal gain” value is on record?
**A.** Its value is 6.54%.

**Q.** For Cc1ccc(NC(=O)c2ccc(CN3CCN(C)CC3)cc2)cc1Nc1nc(-c2cccnc2)cs1, which “activity change, positive = signal gain” value is on record?
**A.** Its value is 5.21%.

**Q.** For Cn1sc(=O)n(Cc2ccccc2)c1=O, which “activity change, positive = signal gain” value is on record?
**A.** The value was 0.648%.

**Q.** For Cn1ncc(NC(=O)c2nc(-c3c(F)cccc3F)sc2N)c1N1CC[C@@H](N)[C@H](F)CC1, which Potency is on record?
**A.** The Potency was 0.7 µM (active).

**Q.** With O=C1CCC(N2C(=O)c3ccccc3C2=O)C(=O)N1 (stereo not given) as the compound, how does the “activity change, positive = signal gain” value read?
**A.** The value was -9.83%.

**Q.** How did the “activity change, positive = signal gain” value turn out when O=C(c1cccc(Cl)c1F)N1CCN(Cc2cccc(Nc3nccs3)n2)CC1 was run?
**A.** Its value is -14.8%.
